Here are results for 32 compounds from ChEMBL document CHEMBL3433997, “St. Jude Leishmania screening dataset” (2016).

What all share (format): functional
Experiment [1] has as its target Solute carrier family 2, facilitated glucose transporter member 1 (Homo sapiens) (UniProt P11166). Kind of experiment: ST_JUDE_LEISH: Cytotoxicity at 2uM final concentration against transgenic Leishmania Mexicana promastigotes LmGLUT1 that are glucose transport deficient and complemented with the human glucose transporter GLUT1. Activity is measured by DNA content using SYBR green in vitro.

Experiment [2] has as its target Hexose transporter 1 (Plasmodium falciparum) (UniProt O97467). Kind of experiment: ST_JUDE_LEISH: Cytotoxicity at 2uM final concentration against transgenic Leishmania Mexicana promastigotes LmPfHT that are glucose transport deficient and complemented with the Plasmodium falciparum hexose transporter. Activity is measured by DNA content using SYBR green in vitro.

Experiment [3] has as its target Glucose transporter (Leishmania mexicana) (UniProt O61059). Kind of experiment: ST_JUDE_LEISH: Cytotoxicity at 2uM final concentration against transgenic Leishmania Mexicana promastigotes LmGT2 that are glucose transport deficient and complemented with the L. Mexicana glucose transporter 2. Activity is measured by DNA content using SYBR green in vitro.

Chain of Solute carrier family 2, facilitated glucose transporter member 1 (Homo sapiens) (P11166 whole entry): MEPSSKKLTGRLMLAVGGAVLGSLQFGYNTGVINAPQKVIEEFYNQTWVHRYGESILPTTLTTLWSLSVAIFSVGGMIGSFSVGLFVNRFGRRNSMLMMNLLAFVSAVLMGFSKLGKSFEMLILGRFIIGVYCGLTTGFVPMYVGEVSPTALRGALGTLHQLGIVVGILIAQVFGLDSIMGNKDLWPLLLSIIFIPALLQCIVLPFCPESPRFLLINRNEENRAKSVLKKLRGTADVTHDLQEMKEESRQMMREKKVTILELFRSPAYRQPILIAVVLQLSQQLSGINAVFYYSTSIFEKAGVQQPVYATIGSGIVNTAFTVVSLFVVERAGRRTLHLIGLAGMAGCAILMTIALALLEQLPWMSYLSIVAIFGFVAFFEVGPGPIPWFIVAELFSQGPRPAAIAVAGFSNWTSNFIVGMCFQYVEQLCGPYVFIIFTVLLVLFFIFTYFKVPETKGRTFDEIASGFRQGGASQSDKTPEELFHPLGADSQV

For orientation: inhibition means the change of the read-out against control, counted positive when it falls. As for `CCCCc1cc(NCc2ccncc2)nc(Nc2ccccc2)n1`, the inhibition in experiment [1] was 13.6%; in experiment [2], 6.01%; in experiment [3], 4.07%.
`COc1cc(Nc2nccc(N3CCC(NC(=O)Nc4cc(C)ccc4C)C3)n2)cc(OC)c1OC` (stereo unspecified): the inhibition in experiment [1] was 1.64%; in experiment [2], 1.62%; in experiment [3], 2.46%.
On to `O=C1CCCN1CCCNCc1cccc(-c2ccc(-c3nc4cc(C(F)(F)F)ccc4[nH]3)s2)c1`, for which the inhibition is 4.12% in experiment [1], 3.19% in experiment [2] and 4.33% in experiment [3].
Turning to `Oc1cc(Nc2ccnc3cc(I)ccc23)c(F)cc1Cl`, the inhibition in experiment [1] turned out to be 6.52%; in experiment [2], 2.02%; in experiment [3], 3.58%.
With `O=C(Nc1cccc(-c2cc(-c3c(Cl)cccc3Cl)no2)c1)c1cncc(-c2cccs2)c1`, the inhibition in experiment [1] was 16%; in experiment [2], 11.1%; in experiment [3] it was 10.8%.
For the compound `COc1cc(C2Nc3ccc4ccccc4c3C3=C2C(=O)CC(C)(C)C3)ccc1Oc1ccc([N+](=O)[O-])cc1C#N` (stereo unspecified), the inhibition in experiment [1] is 4.18%; in experiment [2] it was 4.07%; in experiment [3], -0.66%.
On to `COC(=O)C1=CNC=C(C(=O)OC)C1c1ccc(Cl)c([N+](=O)[O-])c1`, for which the values for the inhibition in experiment [1], in experiment [2] and in experiment [3] were 10.8%, 8.44% and 6.42%, respectively.
Take `CN(C)CCC1CCCc2ccc(NC(=O)Nc3cccc(Cl)c3Cl)cc21` (stereo unspecified): the inhibition in experiment [1] was found to be 1.81%; in experiment [2] it was 2.38%; in experiment [3] it was 1.03%.
Take `COc1ccc(-c2ccc(NC(=O)c3cccc(Cl)c3)cc2)cc1CN1CCC(O)CC1`: the figures for the inhibition in experiment [1], in experiment [2] and in experiment [3] were 14.6%, 15.5% and 12.4%, respectively.
Take `Cc1cc(-c2c[nH]c3ncc(-c4cccc5ncccc45)cc23)ccc1C(=O)O`: the inhibition in experiment [1] was 0.89%; in experiment [2], 0.55%; in experiment [3], 0.66%.
As to `CCN(CC)CCN(Cc1ccc(-c2ccc(Cl)cc2)cc1)C(=O)Cn1cc(CN(C)C)c(=O)nc1SCc1ccc(F)cc1`, the inhibition is 0.45% in experiment [1], 0.54% in experiment [2] and 1.16% in experiment [3].
As to `COc1ccc(NC(=O)c2c(NC(=O)c3cccs3)sc3c2CCCC3)cc1`, the inhibition was determined as 0.31% in experiment [1], 2.45% in experiment [2] and 5.21% in experiment [3].
As to `CCN1CCC(N(Cc2ccc(-c3ccc(Cl)cc3)cc2)C(=O)Cn2c(CCc3cccc(F)c3F)cc(=O)c3ccccc32)CC1`, the inhibition in experiment [1] was 9.18%; in experiment [2], 5.52%; in experiment [3], 7.94%.
Consider `COc1c(C2CCN(CCCCNC(=O)c3ccc(-c4ccc(Cl)cc4)c(O)c3)CC2)ccc2c1CCCC2`, for which the inhibition in experiment [1] was 2.96%; in experiment [2], 2.6%; in experiment [3], 0.11%.
For the compound `CCCC[C@H](NC(=O)OC(C)(C)C)C(=O)Nc1ccc(Cc2ccc(NC(=O)[C@H](CCCC)NC(=O)OC(C)(C)C)cc2)cc1`, the inhibition in experiment [1] was found to be 4.27%; in experiment [2] it was 4.02%; in experiment [3] it was 4.58%.
Consider `Cc1cc(NCC(C)C)c2[nH]nc(-c3ccccc3)c2n1`, for which the inhibition in experiment [1] was found to be 2.41%; in experiment [2], 3.39%; in experiment [3], 1.69%.
In the case of `CCCCCCN1CCC(NCc2cccc(-n3ccnc3)c2)CC1`, the inhibition came to 8.02% in experiment [1], 7.03% in experiment [2] and 9.81% in experiment [3].
Take `O=C(Nc1ccc(C(=O)OCC2CCCN3CCCCC23)cc1)c1ccc(Cl)c(Cl)c1` (stereo unspecified): the inhibition in experiment [1] is 0.06%; in experiment [2] it was -0.05%; in experiment [3], 0.18%.
For `O=C(Nc1cccc(Cl)c1Cl)N[C@H]1CCN(CCCCCNC(=O)C2CC2c2ccc(Cl)c(Cl)c2)C1` (stereo partly specified), the values for the inhibition in experiment [1], in experiment [2] and in experiment [3] were 5.31%, 4.52% and 1.19%, respectively.
For `CC[C@H](C)CNC(=O)c1ccc(-c2cccc(CN3CCC(N4CCCC4)CC3)c2)nc1`, the values for the inhibition in experiment [1], in experiment [2] and in experiment [3] were 0.61%, 0.29% and 0.34%, respectively.
For `CCn1c(-c2nonc2N)nc2cnc(Oc3cccc(NC(=O)c4ccc(OCCN(C(C)C)C(C)C)cc4)c3)cc21` the same measures were 15.1%, 18.2% and 5.45%.
The corresponding values for `CC(C)COc1cc(C(=O)Nc2cnc3ccccc3c2)ccc1[N+](=O)[O-]` are 11.9%, 10.8% and 10.9%.
As to `CCCn1cnc2cc(C(=O)Nc3ccc(-c4cccc(CN(C)C)c4)cc3)ccc2c1=O`, the results for the inhibition in experiment [1], in experiment [2] and in experiment [3] were 55%, 3.03% and 5.21%, respectively.
Turning to `CN(C)S(=O)(=O)c1ccc(C(=O)N(c2nc(-c3ccccc3)cs2)C2CCCCC2)cc1`, the inhibition in experiment [1] worked out at 3.2%; in experiment [2], 3.31%; in experiment [3], 2.06%.
As to `Cc1cc(N2CCCC2)nc(Nc2ccc(NC(=O)c3ccccc3C)cc2)n1`, the inhibition in experiment [1] is -1.05%; in experiment [2], 6.45%; in experiment [3], 0.46%.
For the compound `Cc1cccc2nc(-c3ccc(-c4cccc(NC(=O)Nc5ccc(Cl)cc5)c4)s3)[nH]c12`, the inhibition in experiment [1] came out at 3.96%; in experiment [2] it was 3.55%; in experiment [3], 3.01%.
Take `CC(=O)N1N=C(c2ccc(F)cc2)Sc2c1nc(-c1ccccc1)n2C(C)=O`: the inhibition in experiment [1] was 8.6%; in experiment [2], 7.94%; in experiment [3], 8.7%.
Take `CCOc1ccc2c(=NN=Cc3ccccn3)cc(C)[nH]c2c1`: the inhibition was determined as 9.68% in experiment [1], 7.32% in experiment [2] and 6.78% in experiment [3].
On to `CCCCOc1c(CNCCCCCCNCc2ccc3ccccc3c2OCCCC)ccc2ccccc12`, for which the values for the inhibition in experiment [1], in experiment [2] and in experiment [3] were 99.5%, 49.1% and 85.2%, respectively.
For `Cc1cccc2nc(-c3cccc(-c4ccc(CNCc5cccc(N)c5)cc4)c3)[nH]c12` the same measures were -2.78%, -1.49% and -2.56%.
In the case of `CCNCc1ccc(-c2cc3ncnc(Nc4ccc(OCc5cccc(F)c5)c(Cl)c4)c3s2)[nH]1`, the inhibition in experiment [1] was -0.88%; in experiment [2], -3.14%; in experiment [3] it was 3.41%.
For `Cc1cc2ncn(-c3nccc(NCc4ccc(F)cc4)n3)c2cc1C`, the inhibition in experiment [1] is -0.72%; in experiment [2] it was -1.37%; in experiment [3], -0.57%.
